# In PubChem BioAssay (Tox21):
# Values without a mark were called inactive. Inconclusive results are not listed. Entries that show only a call come without a potency. Active and inactive are the calls of the source. Unless noted, calls follow the shape of the dose curve; as a rule, active = well fitted curve in the direction sought with a large enough effect in the repeat runs; inconclusive = weak or mixed curves; inactive = no such curve, though single readings can be large; an effect the other way counts as inactive or inconclusive.
# Key:
# [1] = qHTS assay to test for compound auto fluorescence at 535 nm (green) in HEK293 cells (AID 720680)
# [2] = qHTS assay to test for compound auto fluorescence at 460 nm (blue) in HEK293 cell free culture (AID 720681)
# In short: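 Blue fluorescence (Ex 405/Em 460 nm, triamterene-equivalent) was read immediately after pin transfer of compound or DMSO into medium (DMEM, 10% FBS) without cells.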
# [3] = qHTS assay to test for compound auto fluorescence at 590 nm (red) in HEK293 cell free culture (AID 720683)
# In short: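 Red-channel autofluorescence of compounds in culture medium (DMEM, 10% FBS), no cells, measured at 540/590 nm. Rose Bengal sodium is the reference fluorophore for equivalence.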
# [4] = qHTS assay to test for compound auto fluorescence at 590 nm (red) in HepG2 cell free culture (AID 720684)
# In short: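 Steps: dispense MEM/10% FBS medium, no cells; pin compound or DMSO vehicle; read red channel, Ex/Em 540/590 nm. Output given as Rose Bengal sodium equivalents.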
# [5] = qHTS assay to test for compound auto fluorescence at 460 nm (blue) in HepG2 cell free culture (AID 720685)
# In short: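 Compound (23 nL) or DMSO pinned into cell-free MEM with 10% FBS; blue fluorescence read at 405/460 nm excitation/emission, expressed as auto-fluorescence equivalency to triamterene.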
# [6] = qHTS assay to test for compound auto fluorescence at 535 nm (green) in HepG2 cell free culture (AID 720686)
# [7] = qHTS assay to test for compound auto fluorescence at 460 nm (blue) in HepG2 cells (AID 720687)
# In short: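 Blue-channel autofluorescence (Ex/Em 405/460 nm, triamterene-equivalent) was measured after 1 hr compound exposure at 37 C, 5% CO2. Cells were HepG2, plated overnight at 37 C in MEM plus 10% FBS.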
# [8] = qHTS assay to identify small molecule antagonists of the glucocorticoid receptor (GR) signaling pathway - cell viability counter screen (AID 720693); also: nearly all actives have a fitted effect of over 55% in size
# [9] = qHTS assay for identifying genotoxic compounds that show differential cytotoxicity against isogenic chicken DT40 cell lines with known DNA damage response pathways - wild type cell line (AID 743012); also: nearly all actives have a fitted effect of over 60% in size
# In short: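 Using parental DT40 (300 cells/well), compounds delivered in DMSO incubate 40 h at 37 C/5% CO2. CellTiter-Glo reagent then stands 30 min at room temperature, and luminescence gives cell viability.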
# [10] = qHTS assay for identifying genotoxic compounds that show differential cytotoxicity against isogenic chicken DT40 cell lines with known DNA damage response pathways - Rad54/Ku70 mutant cell line (AID 743015); also: nearly all actives have a fitted effect of over 60% in size; also: potency is read from the fitted curve at half-maximal effect
# [11] = qHTS assay to identify small molecule antagonists of the androgen receptor (AR) signaling pathway - cell viability counter screen (AID 743033; also: nearly all actives have a fitted effect of over 45% in size)
# [12] = qHTS assay to identify small molecule antagonists of the androgen receptor (AR) signaling pathway using the MDA cell line - cell viability counter screen (AID 743041; also: nearly all actives have a fitted effect of over 45% in size)
# In short: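 Cells were plated at 3,000 per well and left 5 h. Compounds in DMSO were then pinned in, followed by R1881. After 16 h at 37C, CellTiter-Fluor fluorescence gave viability.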
# [13] = molecular target: Glucocorticoid receptor (Homo sapiens) (UniProt P04150); assay: qHTS assay to identify small molecule agonists of the glucocorticoid receptor (GR) signaling pathway (AID 720691; active = well fitted activation curve with a large enough effect in the signal ratio in the repeat runs, not every such curve was filed as active; the % refers to the signal ratio)
# Glucocorticoid receptor (Homo sapiens), sequence (P04150 whole entry, looked up): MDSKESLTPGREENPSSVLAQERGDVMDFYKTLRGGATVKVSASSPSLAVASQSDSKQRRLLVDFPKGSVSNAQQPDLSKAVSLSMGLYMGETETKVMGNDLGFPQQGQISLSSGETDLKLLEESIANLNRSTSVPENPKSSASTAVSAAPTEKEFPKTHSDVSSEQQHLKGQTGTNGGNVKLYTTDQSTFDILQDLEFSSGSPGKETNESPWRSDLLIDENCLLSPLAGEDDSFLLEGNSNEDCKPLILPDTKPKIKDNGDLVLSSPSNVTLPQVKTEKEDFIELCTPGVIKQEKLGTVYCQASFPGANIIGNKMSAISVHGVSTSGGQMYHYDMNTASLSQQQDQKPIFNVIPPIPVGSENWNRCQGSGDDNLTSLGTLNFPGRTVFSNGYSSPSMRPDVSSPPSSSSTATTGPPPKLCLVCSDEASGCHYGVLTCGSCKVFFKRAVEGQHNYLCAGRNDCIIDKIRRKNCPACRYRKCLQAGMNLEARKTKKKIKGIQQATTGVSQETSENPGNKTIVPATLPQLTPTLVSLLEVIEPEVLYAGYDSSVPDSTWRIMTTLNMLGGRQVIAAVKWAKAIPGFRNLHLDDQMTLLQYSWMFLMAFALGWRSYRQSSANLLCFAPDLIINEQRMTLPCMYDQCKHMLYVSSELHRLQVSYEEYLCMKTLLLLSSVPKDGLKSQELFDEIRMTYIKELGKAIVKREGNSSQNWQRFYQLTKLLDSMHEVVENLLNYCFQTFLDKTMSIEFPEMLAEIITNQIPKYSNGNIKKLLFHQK
# In short: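 Reporter read-out: fluorescence intensity following 2 h room-temperature LiveBLAzer B/G FRET substrate loading. Prior step: GR-bla HeLa cells held 4 h, then treated 18 h at 37 C.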
# [14] = molecular target: Glucocorticoid receptor (Homo sapiens) (UniProt P04150); assay: qHTS assay to identify small molecule antagonists of the glucocorticoid receptor (GR) signaling pathway (AID 720692; active = well fitted inhibition curve with a large enough effect in the signal ratio in the repeat runs, not every such curve was filed as active; the % refers to the signal ratio)
# In short: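 Dexamethasone (5 nM final) stimulated a stably integrated GRE-beta-lactamase reporter in HeLa cells during 18 h co-incubation with compounds; signal was quantified as fluorescence intensity of B/G FRET substrate after 2 h.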
# [15] = qHTS assay to test for compound auto fluorescence at 535 nm (green) in HEK293 cell free culture (AID 720682)
# In short: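 Compounds were pin-transferred into cell-free DMEM with 10% FBS, and green fluorescence was read at excitation 485 nm and emission 535 nm. Intensities were expressed as fluorescein-equivalent values.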
# [16] = qHTS assay for identifying genotoxic compounds that show differential cytotoxicity against isogenic chicken DT40 cell lines with known DNA damage response pathways - Rev3 mutant cell line (AID 743014); also: nearly all actives have a fitted effect of over 55% in size; also: potency is read from the fitted curve at half-maximal effect
# [17] = molecular target: Androgen receptor (Homo sapiens) (UniProt P10275); assay: qHTS assay to identify small molecule agonists of the androgen receptor (AR) signaling pathway using the MDA cell line (AID 743040; also: nearly all actives have a fitted effect of over 20% in size)
# Androgen receptor (Homo sapiens), sequence (P10275 whole entry, looked up): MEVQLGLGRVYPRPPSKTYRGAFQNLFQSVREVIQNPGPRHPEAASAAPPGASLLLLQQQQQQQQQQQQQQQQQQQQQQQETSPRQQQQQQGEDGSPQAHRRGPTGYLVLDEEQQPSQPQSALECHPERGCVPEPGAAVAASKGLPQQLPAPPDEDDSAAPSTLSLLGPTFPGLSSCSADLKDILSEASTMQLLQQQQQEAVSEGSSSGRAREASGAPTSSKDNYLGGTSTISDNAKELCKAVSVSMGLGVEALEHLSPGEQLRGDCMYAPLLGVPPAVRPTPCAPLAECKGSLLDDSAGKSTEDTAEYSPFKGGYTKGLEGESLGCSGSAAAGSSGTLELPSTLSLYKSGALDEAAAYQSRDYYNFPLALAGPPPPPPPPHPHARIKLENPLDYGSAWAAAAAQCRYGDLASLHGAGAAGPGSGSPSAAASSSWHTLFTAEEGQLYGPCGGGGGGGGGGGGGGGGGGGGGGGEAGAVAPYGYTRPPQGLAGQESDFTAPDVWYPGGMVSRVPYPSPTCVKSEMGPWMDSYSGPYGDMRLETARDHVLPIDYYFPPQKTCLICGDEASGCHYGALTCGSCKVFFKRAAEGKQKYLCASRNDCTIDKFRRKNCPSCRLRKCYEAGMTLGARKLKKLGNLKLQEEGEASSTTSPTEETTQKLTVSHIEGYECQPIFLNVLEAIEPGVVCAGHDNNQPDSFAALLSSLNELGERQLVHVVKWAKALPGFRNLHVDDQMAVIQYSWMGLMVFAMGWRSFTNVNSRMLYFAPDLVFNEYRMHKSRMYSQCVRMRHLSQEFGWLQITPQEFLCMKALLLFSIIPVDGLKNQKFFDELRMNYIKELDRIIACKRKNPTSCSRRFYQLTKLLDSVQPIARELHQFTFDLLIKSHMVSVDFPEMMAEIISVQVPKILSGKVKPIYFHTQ
# In short: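 Cells plated, 5 h at 37C/0% CO2; compound or DMSO pinned; 16 h at 37C; ONE-Glo added; luminescence measured after 30 min at room temperature. Reporter line: MDA-kb2 with MMTV-luciferase responsive to AR and GR.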
# [18] = molecular target: Androgen receptor (Homo sapiens) (UniProt P10275); assay: qHTS assay to identify small molecule antagonists of the androgen receptor (AR) signaling pathway using the MDA cell line (AID 743042; also: nearly all actives have a fitted effect of over 55% in size)
# In short: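 Antagonist mode: compounds plus R1881 agonist added to MDA-kb2 AR-luc cells, incubated 16 h at 37C. Luciferase reporter luminescence quantified, with multiplexed CellTiter-Fluor readout for cell viability.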
smiles,measurement,setting,value
CN1C(C)(C)CC(O)CC1(C)C,outcome,[1],inactive
same,outcome,[2],inactive
same,outcome,[3],inactive
same,outcome,[4],inactive
same,outcome,[5],inactive
same,outcome,[6],inactive
same,outcome,[7],inactive
same,outcome,[8],inactive
same,Potency,[9],inactive
same,Potency,[10],inactive
same,outcome,[11],inactive
same,Potency,[12],inactive
CCCO[Si](OCCC)(OCCC)OCCC,outcome,[1],inactive
same,outcome,[2],inactive
same,outcome,[4],inactive
same,outcome,[5],inactive
same,outcome,[6],inactive
same,outcome,[7],inactive
same,Potency,[13],inactive
same,Potency,[14],inactive
same,outcome,[8],inactive
same,Potency,[9],inactive
same,Potency,[10],inactive
same,outcome,[11],inactive
same,Potency,[12],inactive
Cc1ccccc1N=C(N)N=C(N)N,outcome,[1],inactive
same,outcome,[2],inactive
same,outcome,[3],inactive
same,outcome,[5],inactive
same,outcome,[6],inactive
same,outcome,[8],inactive
same,outcome,[11],inactive
same,Potency,[12],inactive
NC(=O)Cc1cccc2ccccc12,outcome,[2],inactive
same,outcome,[15],inactive
same,outcome,[3],inactive
same,outcome,[4],inactive
same,outcome,[5],inactive
same,outcome,[6],inactive
same,outcome,[7],inactive
same,Potency,[13],inactive
same,Potency,[14],inactive
same,outcome,[8],inactive
same,Potency,[9],inactive
same,Potency,[16],inactive
same,Potency,[10],inactive
same,outcome,[11],inactive
same,Potency,[12],inactive
Nc1c2c(nc3c1CCC3)CCCC2,outcome,[1],inactive
same,outcome,[2],inactive
same,outcome,[3],inactive
same,outcome,[4],inactive
same,outcome,[5],inactive
same,outcome,[6],inactive
same,outcome,[7],inactive
same,outcome,[8],inactive
same,Potency,[9],inactive
same,Potency,[16],inactive
same,Potency,[10],inactive
same,outcome,[11],inactive
same,Potency,[17],inactive
same,Potency,[12],inactive
same,outcome,[18],inactive
NC(N)=NCCN1CCCCCCC1,"fluorescence, % of fluorescein",[1],-0.017% [at 18.6 µM]
same,"fluorescence, % of fluorescent control",[2],-0.0671% [at 18.6 µM]
same,"fluorescence, % of fluorescent control",[3],-0.0086% [at 18.6 µM]
same,"fluorescence, % of Rose Bengal",[4],-0.0563% [at 18.6 µM]
same,"fluorescence, % of fluorescent control",[5],0.0071% [at 18.6 µM]
same,"fluorescence, % of fluorescein control",[6],0.0218% [at 18.6 µM]
same,"fluorescence, % of fluorescent control",[7],-0.0842% [at 18.6 µM]
same,Potency,[13],inactive
same,Potency,[14],inactive
same,outcome,[8],inactive
same,outcome,[11],inactive
same,Potency,[12],inactive
COc1c(N2CCNC(C)C2)c(F)cc2c(=O)c(C(=O)O)cn(C3CC3)c12 (stereo not given),outcome,[2],inactive
same,outcome,[15],inactive
same,outcome,[3],inactive
same,outcome,[4],inactive
same,outcome,[5],inactive
same,outcome,[6],inactive
same,outcome,[7],inactive
same,Potency,[13],inactive
same,Potency,[14],inactive
same,outcome,[8],inactive
same,Potency,[9],inactive
same,Potency,[16],inactive
same,Potency,[10],inactive
same,outcome,[11],inactive
same,Potency,[12],inactive
CC(C)(CCC(=O)O)C(=O)O,outcome,[1],inactive
same,outcome,[2],inactive
same,outcome,[3],inactive
same,outcome,[4],inactive
same,outcome,[5],inactive
same,outcome,[6],inactive
same,outcome,[7],inactive
same,Potency,[13],inactive
same,Potency,[14],inactive
same,outcome,[8],inactive
same,Potency,[16],inactive
same,Potency,[10],inactive
same,outcome,[11],inactive
same,Potency,[12],inactive
CC(C)(C)OC(=O)c1cccc(N)c1,outcome,[1],inactive
same,outcome,[2],inactive
same,outcome,[3],inactive
same,outcome,[4],inactive
same,outcome,[5],inactive
same,outcome,[6],inactive
same,outcome,[7],inactive
same,Potency,[13],inactive
same,Potency,[14],inactive
same,outcome,[8],inactive
same,Potency,[9],inactive
same,Potency,[10],inactive
same,outcome,[11],inactive
same,Potency,[12],inactive
C[N+]1(CC2COC(c3ccccc3)(c3ccccc3)O2)CCCCC1 (stereo not given),outcome,[1],inactive
same,outcome,[2],inactive
same,outcome,[4],inactive
same,outcome,[5],inactive
same,outcome,[6],inactive
same,Potency,[14],inactive
same,outcome,[8],inactive
same,Potency,[16],29.8 µM (active)
same,outcome,[11],inactive
same,Potency,[12],inactive
COc1cc(C(=O)OC(COCCC(C)C)CN2CCOCC2)cc(OC)c1OC (stereo not given),outcome,[2],inactive
same,outcome,[15],inactive
same,outcome,[3],inactive
same,outcome,[4],inactive
same,outcome,[5],inactive
same,outcome,[6],inactive
same,outcome,[7],inactive
same,Potency,[13],inactive
same,Potency,[14],inactive
same,outcome,[8],inactive
same,Potency,[16],inactive
same,Potency,[12],inactive
C=COCC1CCC(COC=C)CC1 (stereo not given),outcome,[1],inactive
same,outcome,[2],inactive
same,outcome,[4],inactive
same,outcome,[5],inactive
same,outcome,[6],inactive
same,outcome,[7],inactive
same,Potency,[13],inactive
same,outcome,[8],inactive
same,Potency,[9],inactive
same,outcome,[11],inactive
same,Potency,[12],inactive
C[N+]12CCC(CC1)C(OC(=O)C(O)(c1ccccc1)c1ccccc1)C2 (stereo not given),"fluorescence, % of fluorescein",[1],0.041% [at 18.6 µM]
same,"fluorescence, % of fluorescent control",[2],0.066% [at 18.6 µM]
same,"fluorescence, % of fluorescent control",[3],0.0635% [at 18.6 µM]
same,"fluorescence, % of Rose Bengal",[4],0.213% [at 18.6 µM]
same,"fluorescence, % of fluorescent control",[5],-0.0875% [at 18.6 µM]
same,"fluorescence, % of fluorescein control",[6],-0.0194% [at 18.6 µM]
same,Potency,[13],inactive
same,outcome,[8],inactive
same,Potency,[9],inactive
same,Potency,[10],inactive
same,Potency,[12],inactive
c1coc(CNc2ncnc3nc[nH]c23)c1,outcome,[1],inactive
same,outcome,[2],inactive
same,outcome,[3],inactive
same,outcome,[4],inactive
same,outcome,[5],inactive
same,outcome,[6],inactive
same,outcome,[7],inactive
same,outcome,[8],inactive
same,Potency,[10],54.5 µM (active)
same,outcome,[11],inactive
C=CN1CCCCCC1=O,outcome,[1],inactive
same,outcome,[2],inactive
same,outcome,[3],inactive
same,outcome,[5],inactive
same,outcome,[6],inactive
same,outcome,[7],inactive
same,Potency,[13],inactive
same,Potency,[14],inactive
same,outcome,[8],inactive
same,Potency,[9],inactive
same,Potency,[16],inactive
same,Potency,[10],inactive
same,outcome,[11],inactive
